Results from PubChem BioAssay AID743330 (NMMLSC, 2014).
Activity calls are given as the source filed them. How the calls were made is not given here.

Test system: Cdc42
Assay: fluorescent GTP concentration effect on GTPase potency – biochemical, four GTPases, bead flow cytometry, mechanism study, profiling panel (AID 743330)
Conditions: bead-based flow cytometry, fluorescent GTP binding to GTPases

SMILES | outcome | EC50
CCC1(C)Cc2c(sc(NC(=S)NC(=O)c3ccccc3)c2C(=O)O)CO1 (configuration not stated) | inactive | –
CC1(C)Cc2c(sc(NC(=S)NC(=O)c3ccc(F)cc3)c2C(=O)O)CO1 | – | 0.076 µM (active)
